Screening results (PubChem BioAssay)
DNA FID counter: fluorescent intercalator displacement, NS3 helicase counter-screen; DNA fluorescent intercalator displacement, fluorescence; inhibition, % at 7.9 µM; hit rate 0.17% among 290,000; AID 1845; in the data active means inhibition above about 37%;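 further: 0% = vehicle and 100% = reference compound; higher means more ethidium bromide displaced from hairpin DNA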
Rce1 inh: yeast Ras-converting enzyme inhibition; hit rate 0.27% among 290,000; AID 2563; calls only; yeast membranes, quenched prenylated peptide cleavage fluorescence; Q03530;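 active means fall in fluorescence gain of 50% or more versus controls, with final raw signal at or below 3038400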;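 further: plate controls were neutral control wells for no effect and wells lacking membranes for full effect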
PfM18AAP inh: PfM18AAP enzyme inhibition. inhibition, % at 7.35 µM. recombinant PfM18AAP, H-Glu-NHMec fluorogenic cleavage. AID 1822. hit rate 1.2% among 290,000;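 active means inhibition above the campaign mean inhibition over all tested compounds plus 3 SD, cut at about 28% in these data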;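 further: 0% = plate median of test compound wells and 100% = 2 mM ZnCl2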
Kir21 inh: inhibitors of mouse Kir2.1 inward-rectifier potassium channel; P35561; HEK293-Kir2.1, FluxOR thallium flux fluorescence; hits give low values; B-score at 10 µM; hit rate 0.85% among 310,000; AID 1672;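 active means fluorescence ratio B-score at or below minus 3 SD of library scores, with starting-brightness B-score within 2 SD, cut at about -4.2 in these data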;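 further: channel flux triggered by added potassium and thallium sulfate stimulus; B-score of peak minus minimum fluorescence over baseline after thallium stimulus; more negative B-score means stronger Kir2.1 block with less thallium influx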
Target sequence (P35561 whole entry, looked up): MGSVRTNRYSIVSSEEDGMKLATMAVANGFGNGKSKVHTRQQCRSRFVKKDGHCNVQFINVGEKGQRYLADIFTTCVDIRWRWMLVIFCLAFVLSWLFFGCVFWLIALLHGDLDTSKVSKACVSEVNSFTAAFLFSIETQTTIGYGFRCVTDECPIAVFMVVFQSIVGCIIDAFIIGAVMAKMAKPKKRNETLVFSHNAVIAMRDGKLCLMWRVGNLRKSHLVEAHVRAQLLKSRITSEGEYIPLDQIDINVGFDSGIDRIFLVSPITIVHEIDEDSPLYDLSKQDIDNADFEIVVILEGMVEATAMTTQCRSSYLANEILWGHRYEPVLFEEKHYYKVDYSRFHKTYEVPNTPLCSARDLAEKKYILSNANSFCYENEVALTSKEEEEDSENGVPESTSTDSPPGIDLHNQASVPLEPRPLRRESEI
An asterisk follows results filed as active; ! = not confirmed by another sample. An excerpt weighted towards active compounds, which were near 2.3% of everything screened.

c1cncc(C2Nc3cccc4cccc(c34)N2)c1 was read as DNA FID counter -3.5, Rce1 inh inactive, PfM18AAP inh 34.7*! and Kir21 inh 0.43.
For c1cncc(C2CCCCN2)c1 (configuration not stated) the results were DNA FID counter 0.1, Rce1 inh inactive, PfM18AAP inh -12.3 and Kir21 inh -0.01.
Screening CC(=O)C1CCC2C3CCC4CC(O)CCC4(C)C3CCC12C (configuration not stated) returned Rce1 inh inactive and Kir21 inh 2.71.
`CC(=O)[C@H]1CC[C@H]2[C@@H]3CC[C@H]4C[C@H](O)CC[C@]4(C)[C@H]3C(=O)C[C@]12C` gave DNA FID counter -34.2, Rce1 inh active, PfM18AAP inh 2.5 and Kir21 inh -2.16.
Screening COc1ccc(CCNCc2ccc(C)s2)cc1OC returned DNA FID counter 3.2, Rce1 inh inactive, PfM18AAP inh 0.4 and Kir21 inh 2.27.
Cc1ccc(C(=O)N[C@@H](C)CN2C3=NC[C@H](Cc4ccccc4)N3C[C@H]2Cc2ccc(O)cc2)cc1Br was read as Rce1 inh inactive and Kir21 inh -5.39*.
CN(C)c1ccc(C2C3C=CC(C3)C2(C#N)C(=O)O)c(Br)c1 (configuration not stated) was read as DNA FID counter -21.1, Rce1 inh inactive, PfM18AAP inh 3.5 and Kir21 inh 0.04.
COc1ccc(Cc2nccc3cc(OC)c(OC)cc23)cc1OC was read as DNA FID counter -1.9, Rce1 inh inactive, PfM18AAP inh -4.3 and Kir21 inh -8.28*.
Screening CNc1cc(Cl)c2nonc2c1[N+](=O)[O-] returned DNA FID counter 5.3, Rce1 inh inactive, PfM18AAP inh -34.7 and Kir21 inh -6.57*.
CN(C)c1ccc(/C=C/[N+](=O)[O-])cc1 was read as DNA FID counter 1.6, Rce1 inh inactive, PfM18AAP inh 31.2* and Kir21 inh -6.27*.
`CC(C)CNc1c2c(nc3ccccc13)CCC2` gave DNA FID counter -4.5, Rce1 inh inactive, PfM18AAP inh -2.0 and Kir21 inh -0.08.
`Cc1ccc(C(=O)N[C@@H](C)CN2C3=NC[C@@H](Cc4ccccc4)N3C[C@H]2Cc2ccc(O)cc2)cc1Br` gave DNA FID counter 7.7, Rce1 inh inactive, PfM18AAP inh 4.2 and Kir21 inh -5.71*.
For CCOP(=O)(OCC)C(C)(C)NC(=O)C(Cl)(Cl)Cl the results were DNA FID counter -5.3, Rce1 inh inactive, PfM18AAP inh -1.9 and Kir21 inh -0.33.
Screening CCOc1cc2c(cc1OCC)-n1cccc1C(c1ccccc1OC)NC2 (configuration not stated) returned DNA FID counter 18.4, Rce1 inh inactive, PfM18AAP inh 0.9 and Kir21 inh -2.82.
Screening CSc1ccc(CNC(C)C(O)c2ccccc2)cc1 (configuration not stated) returned DNA FID counter 10.6, Rce1 inh inactive, PfM18AAP inh 1.3 and Kir21 inh -5.52*.
`CCN1CCN(c2cc(N3CCCC3)c([N+](=O)[O-])cc2F)CC1` gave DNA FID counter 14.1, Rce1 inh inactive, PfM18AAP inh -6.1 and Kir21 inh -4.24*.
Screening COC(=O)C(O)(c1ccc(N(C)C(=O)c2cccs2)cc1)C(F)(F)F (configuration not stated) returned DNA FID counter -13.6, Rce1 inh inactive, PfM18AAP inh -0.4 and Kir21 inh 0.36.
`COc1ccc(-c2nn(CCC#N)cc2C(=O)Nc2ccccc2)cc1OC` gave DNA FID counter -12.3, Rce1 inh inactive, PfM18AAP inh -1.7 and Kir21 inh 0.24.
`CCN(CC)C(=O)c1ccc(NC(=O)COc2ccccc2F)cc1` gave DNA FID counter -14.0, Rce1 inh inactive, PfM18AAP inh -0.7 and Kir21 inh -0.22.
Screening Cc1cc(O)c2c(c1)OC(C)(C)C1=C2CC(C)CC1 (configuration not stated) returned DNA FID counter -8.2, Rce1 inh inactive, PfM18AAP inh 1.8 and Kir21 inh -0.5.
For c1ccc(CNc2c3c(nc4ccccc24)CCC3)cc1 the results were DNA FID counter 13.8, Rce1 inh inactive, PfM18AAP inh -2.1 and Kir21 inh -6.57*.
Screening Oc1ccc(C2NCc3ccccc3-n3cccc32)cc1Cl (configuration not stated) returned DNA FID counter 16.4, Rce1 inh inactive, PfM18AAP inh -3.1 and Kir21 inh -8.87*.
Screening C/C(=C\c1ccc(N(C)C)cc1)[N+](=O)[O-] returned DNA FID counter 5.5, Rce1 inh inactive, PfM18AAP inh 12.1 and Kir21 inh 0.4.
COc1ccc(CCNCc2c(OC)ccc3ccccc23)cc1 was read as DNA FID counter 12.8, Rce1 inh inactive, PfM18AAP inh 1.5 and Kir21 inh -10.9*.
